# Records with an inconclusive call do not appear. Activity calls are given as the source filed them. Calls come from the whole dose curve; as a rule, active = well fitted inhibition curve with a large enough effect; inconclusive = small, poorly fitted or top-dose-only effect, or effect the other way; inactive = flat fitted curve, though single readings scatter.
# Experiment: qHTS for Inhibitors of Plasmodium falciparum (CP250) proliferation (AID 504320)
# Conditions: P. falciparum CP250 in erythrocytes, SYBR Green DNA, 72 h; series mostly up to 6.7 µM
# Description: Plasmodium falciparum is a virulent malarial parasite that kills 1-2 million people worldwide each year. Malaria not only inflicts tremendous suffering and morbidity on the human population, but has dramatically influenced the course of civilization with profound sociological and economic implications (Shah, S. 2010). Transmitted by mosquitoes, the sporozoite form of the parasite enters the blood stream to infect hepatocytes, where they become merozoites that infect red blood cells (erythrocytes). Within erythrocytes, merozoites begin a […] cycle of growth and division, after which the parasite is released to infect new red blood cells. Gametocytes, which form within erythrocytes as well, circulate in the bloodstream and are ingested by the mosquito, thereby completing the life cycle (see CDC website). To profile malarial lines for differential chemical responses and to identify inhibitors of malarial growth, an assay that measures P. falciparum growth and replication within erythrocytes was employed. This assay uses a DNA binding fluorescent dye (SYBR Green) to detect parasite DNA following cell lysis. Because mature erythrocytes lack DNA, only Plasmodium-derived DNA is detected. The P. falciparum line cp250, derived from a malarial isolate from Cambodia, (Mu, J., et al. 2010) was added to the panel of lines, Dd2, HB3, 7G8 and GB4 in this study. Laboratory of Assay Development and Screening Technology [ADST] and NIH Chemical Genomics Center [NCGC] Boston University, Chemistry Department, Center for Chemical Methodology and Library Development [CMLD-BU] NIH National Institute of Allergy and Infectious Diseases [NIAID]
# ADST Assay Protocol Summary: The 1536-well SYBR Green viability assay was based on the method of Bennett et al (2004) and described previously in 1536-well format (Yuan J., et al. 2009). For screening 3 ul culture medium was dispensed into 1536 well black clear bottom plates (Aurora Biotechnologies) using a Multidrop Combi (Thermo Fisher Scientific Inc.), 23 nL compounds in DMSO were added by a pin transfer (Cleveland, P.H. and Koutz, P.J, 2005) using a pin tool-based delivery system (Kalypsys), and 5 ul of erythrocytes infected with P. falciparum one of five lines (cp250, Dd2, HB3, 7G8 or GB4, 0.3% parasitemia, 2.5% hematocrit final concentration) were added. The plates were incubated at 37C in a humidified incubator in 5% CO2 for 72 h, and 2 ul lysis buffer (20 mM Tris HCl, 10 mM EDTA, 0.16% saponin, 1.6% triton X, 10X SYBR Green I (supplied as 10,000X final concentration by Invitrogen) was added to each well. The plates were mixed for 25 sec with gentle shaking and incubated overnight at room temperature in the dark. The following morning, fluorescence intensity at 485(14) nm excitation and 535(25) nm emission wavelengths was measured on an EnVision (Perkin Elmer) plate reader. Plate reads were normalized relative to the control inhibitor (0.29 uM artemisinin) and vehicle (DMSO) wells present on each plate and then corrected by an algorithm using vehicle-only control plates at the beginning and end of the compound plate stack. References Shah, S. (2010). The Fever: how malaria has ruled humankind for 500,000 years. New York, Sarah Crichton Books. CDC web site, http://www.cdc.gov/malaria/about/biology/index.html Mu, J., Myers, R.A., Jiang, H., Liu, S., Ricklefs, S., Waisberg, M., Chotivanich, K., Wilairatana, P., Krudsood, S., White, N.J., et Plasmodium falciparum genome-wide scans for positive selection, recombination hot spots and resistance to antimalarial drugs Nature Genetics 2010, 42, pp 268-271 Bennett TN, Paguio, M., Gligorijevic, B., Seudieu, C., Kosar, A. D., Davidson, E., and Roepe, P. D. Novel, rapid, and inexpensive cell-based quantification of antimalarial drug efficacy Antimicrobial Agents Chemother. 2004, 48(5): pp 1807-10 Yuan J, Johnson RL, Huang RL, Wichterman J, Jiang HY, Hayton K, Fidock DA, Wellems TE, Inglese J, Austin CP, Su XZ. […]
row,SMILES,outcome
1,CC(=O)[C@]12[C@H](c3ccccc3)[C@@H]3CCN(C(=O)N[C@H]1c1ccccc1)[C@@]32C,inactive
2,COC(=O)[C@@H]1[C@@H](c2ccccc2)[C@H]2C(=O)c3c(OC)cc(OC)cc3O[C@@]12c1ccc(OC)cc1,inactive
3,COC(=O)[C@@]1(C=C2c3ccccc3[C@@H](OC)[C@@H]2C)[C@@H]2Oc3ccccc3[C@@H]21,inactive
4,COC(=O)[C@@]12Cc3ccccc3[C@H]1C[C@H](C)[C@@H](C)N2C(=O)C(F)(F)F,inactive
5,CCC[C@]12CCN3C(=O)N[C@@H](c4ccccc4)[C@](C(=O)OCC)(C1)[C@H]32,inactive
6,CCOC(=O)[C@]12C[C@]3(C)CCN(C(=O)N[C@@H]1c1ccccc1)[C@@H]32,inactive
7,CCOC(=O)[C@]12C[C@]3(C)CCCN(C(=O)N[C@@H]1c1ccccc1)[C@@H]32,inactive
8,C=C1[C@@H]2CCN3C(=O)N[C@@H](c4ccccc4)[C@@]1(C(=O)OCC)C23 (stereo partly specified),inactive
9,COC(=O)C1=C[C@H]([C@@H](C)[C@H](OC)c2ccccc2Br)[C@H]2[C@H]1c1ccccc1N2C,inactive
10,COC(=O)[C@@]1(C=C2c3ccc(F)cc3[C@@H](OC)[C@@H]2C)[C@@H]2Oc3ccccc3[C@@H]21,inactive
11,CCOC(=O)[C@]12C[C@@H]3CCN(C(=O)N(C(C)=O)[C@@H]1c1ccccc1)[C@@H]32,inactive
12,COC(=O)C12CC3=CCC4C(=O)N(c5ccccc5)C(=O)C4C3Cc3ccccc3[C@H]1CNC2=O (stereo partly specified),inactive
13,CC(=O)[C@]12C[C@]3(C)CCCN(C(=O)N[C@@H]1c1ccccc1)C32 (stereo partly specified),inactive
14,CC(=O)[C@]12C[C@@H]3CCCN(C(=O)N[C@@H]1c1ccccc1)[C@@H]32,inactive
15,COC(=O)C1=C2CCO[C@@H]2[C@H]2[C@@H](C)[C@H](OC)c3ccccc3[C@H]12,inactive
16,CCOC(=O)[C@@]12C3[C@@H](CCN3C(=O)N[C@@H]1c1ccccc1)[C@@H]2C (stereo partly specified),inactive

row,SMILES,outcome
1,CCOC(=O)[C@]12C[C@@H]3OCCN(C(=O)N[C@@H]1c1ccccc1)[C@@H]32,inactive
2,COC(=O)C1C2CC(C)C(c3ccccc32)N1C(=O)C(F)(F)F (stereo unspecified),inactive
3,COC(=O)[C@@]1(C=C[C@@H](C)[C@H](OC)c2ccccc2Br)[C@@H]2Oc3ccccc3[C@@H]21,inactive
4,COC(=O)C1(C)C2CC(C)C(c3ccccc32)N1C(=O)C(F)(F)F (stereo unspecified),inactive
5,COC(=O)C1=C2CCO[C@H]2[C@@H]2[C@@H](C)[C@H](OC)c3ccccc3[C@@H]12,inactive
6,CCOC(=O)[C@@]12[C@@H]3[C@@H](CCN3C(=O)N[C@H]1c1ccccc1)C2(C)C,inactive
7,COC(=O)C1=NN=C(C(=O)OC)[C@@]2(C)c3ccccc3NC12 (stereo partly specified),inactive
8,COC(=O)C1c2c(n(C)c3ccccc23)[C@H]2[C@@H](C)[C@H](OC)c3ccccc3[C@@H]12 (stereo partly specified),inactive
9,COC(=O)C1=C2CCCO[C@H]2[C@@H]2[C@@H](C)[C@H](OC)c3ccccc3[C@@H]12,inactive
10,CC(=O)[C@]12C[C@@H]3CCN(C(=O)N[C@@H]1c1ccccc1)[C@@]32C,inactive
11,C=C(C)C(=O)CP(=O)(OCC)OCC,inactive
12,COC(=O)[C@]12C[C@@H]3CCN(C(=O)N[C@@H]1c1ccccc1)[C@@]32C,inactive
13,CCOC(=O)[C@]12C[C@]3(OC)CCN(C(=O)N[C@@H]1c1ccccc1)[C@@H]32,inactive
14,CO[C@@H]1c2ccccc2[C@H]2C(C(=O)O)c3c(n(C)c4ccccc34)[C@H]2[C@H]1C (stereo partly specified),inactive
15,CC(=O)[C@@]12C3[C@@H](CCN3C(=O)N[C@H]1c1ccccc1)[C@H]2c1ccccc1 (stereo partly specified),inactive
